POLB inh: DNA polymerase beta (human) inhibition | Pol beta primer extension/strand displacement, fluorescence kinetic | P06746 | Potency, µM (highest dose often 114 µM), inactives show at the highest dose activity change, negative = inhibition, actives largely listed as inhibitors | 340,000 compounds, 1.3% hits; note: potency is the fitted concentration of half-maximal effect; % is set by controls: 0 for no effect and ±100 for the full control effect
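Kinetic readout of DNA synthesis with strand displacement by Pol beta. Compound and 10 nM enzyme sit 15 min at room temperature; 50 nM substrate starts the reaction, read immediately and at 10 min.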
Pol kappa inh-1: inhibitors of human DNA polymerase kappa | Q9UBT6 | purified Pol kappa, fluorescent DNA synthesis assay, 10 min | Potency, µM (doses to about 107 µM), without a hit: top-dose activity, negative = inhibition, hits mostly inhibitors | 400,000 compounds, 0.53% hits | AID 588579; note: potency is the fitted concentration of half-maximal effect; % is set by controls: 0 for no effect and ±100 for the full control effect
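Enzyme at 10 nM met test compounds for 15 min at room temperature. Substrate addition (50 nM final) began the reaction, which was monitored by fluorescence at 0 and 10 min.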
PI5P4Ka inh: PI5P4K alpha (human) kinase inhibition; P48426; PI5P4Kalpha enzyme, ADP-Glo luminescence, 60 min; hits give low values; max response, %; 330,000 compounds, 1.2% hits; AID 652105; active = max response of -50% or lower; inconclusive = between -30% and -50%; inactive = -30% or higher; note: value at the top dose of about 77 µM; % is set by controls: 0 for no effect and ±100 for the full control effect
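Controls without substrate or without enzyme flank wells where PI5P4Kalpha converts substrate using 5 microM ATP (final). Incubation lasts 60 minutes at room temperature; ADP formed is read by ADP-Glo luminescence.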
Pol eta inh-1: DNA polymerase eta (human) inhibition; Q9Y253; recombinant Pol eta, fluorescent DNA replication assay; Potency, µM (highest dose often 114 µM), for inactives: at the highest dose activity change, negative = inhibition, actives largely listed as inhibitors; 390,000 compounds, 1.2% hits; note: potency is the fitted concentration of half-maximal effect; % is set by controls: 0 for no effect and ±100 for the full control effect
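Pol eta at 10 nM preincubated with compounds 15 min at room temperature; reaction started with fluorescent substrate (50 nM final) and read kinetically at 0 and 10 min.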
WRN inhibitor: WRN helicase (human) inhibition; Potency, µM (top dose mostly 114 µM), for the others: at the top dose activity change, negative = inhibition, most hits filed as inhibitors; 360,000 compounds, 0.46% hits; WRN helicase unwinding, fluorescent forked duplex, kinetic; note: potency is the fitted concentration of half-maximal effect; % is set by controls: 0 for no effect and ±100 for the full control effect; nearly all actives have a fitted effect of over 55% in size
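Kinetic fluorescence helicase assay: unwinding of a quenched forked DNA duplex (100 nM final) with 2 mM ATP final raises red fluorescence (525/598 nm). Compounds sat 15 min at room temperature with 20 nM WRN beforehand.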
POLI inh: blocks human DNA polymerase iota activity. Q9UNA4. Pol iota fluorescent replication assay, 10 min. Potency, µM (doses to about 115 µM), without a hit: top-dose activity, negative = inhibition, hits mostly inhibitors. 390,000 compounds, 1% hits. AID 588590; note: potency is the fitted concentration of half-maximal effect
Target sequence (Q9UNA4 whole entry, looked up): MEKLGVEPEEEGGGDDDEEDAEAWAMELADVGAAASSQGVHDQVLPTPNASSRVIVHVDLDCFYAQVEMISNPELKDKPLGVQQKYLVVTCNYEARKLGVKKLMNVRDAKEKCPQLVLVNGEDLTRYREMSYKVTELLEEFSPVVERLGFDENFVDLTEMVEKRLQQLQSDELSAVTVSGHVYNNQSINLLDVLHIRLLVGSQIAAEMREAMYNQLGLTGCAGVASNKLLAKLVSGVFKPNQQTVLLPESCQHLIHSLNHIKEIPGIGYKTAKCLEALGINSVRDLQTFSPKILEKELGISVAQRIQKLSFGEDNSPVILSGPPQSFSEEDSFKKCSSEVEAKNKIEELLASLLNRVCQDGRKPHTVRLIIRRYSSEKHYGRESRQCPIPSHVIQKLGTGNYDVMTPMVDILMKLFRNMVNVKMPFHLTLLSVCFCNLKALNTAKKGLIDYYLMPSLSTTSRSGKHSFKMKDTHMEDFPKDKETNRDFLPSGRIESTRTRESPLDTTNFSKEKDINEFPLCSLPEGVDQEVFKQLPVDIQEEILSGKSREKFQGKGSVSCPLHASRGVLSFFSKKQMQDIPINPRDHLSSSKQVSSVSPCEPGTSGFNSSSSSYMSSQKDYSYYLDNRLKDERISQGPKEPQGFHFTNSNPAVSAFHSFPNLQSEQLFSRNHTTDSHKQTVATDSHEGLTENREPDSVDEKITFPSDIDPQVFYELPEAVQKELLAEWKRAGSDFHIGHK
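Fluorescent replication assay read twice, at 0 min and 10 min after adding 50 nM (final) substrate. Enzyme (10 nM) and compounds were first incubated 15 min at room temperature; enzyme-free buffer wells were negative controls.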
PGK validate: blocks T. brucei phosphoglycerate kinase. shares compounds with Pol kappa inh-1. TbPGK coupled GAPDH assay, Kinase-Glo luminescence. 500 compounds, 79% hits. Potency, µM (highest dose often 57.5 µM), without a hit: at the top dose activity change, negative = inhibition, most hits filed as inhibitors. AID 686980; note: potency is the fitted concentration of half-maximal effect; % is set by controls: 0 for no effect and ±100 for the full control effect; nearly all actives have a fitted effect of over 65% in size
Pol iota confirm: Confirm cherry-picked inhibitors of human polymerase iota; shares compounds with Pol kappa inh-1; Potency, µM, hits mostly inhibitors; Pol iota primer extension, TAMRA/BHQ fluorescence; 1,500 compounds, 77% hits; note: potency is the fitted concentration of half-maximal effect
Pol kappa inh-2: confirmation of human DNA polymerase kappa inhibitors. shares compounds with Pol eta inh-1. Potency, µM, actives largely listed as inhibitors. AID 720501. 920 compounds, 76% hits. purified Pol-kappa, fluorescent strand-displacement substrate; note: potency is the fitted concentration of half-maximal effect
Pol eta inh-2: Pol eta (human) inhibition, cherry-pick confirmation; shares compounds with Pol eta inh-1; Pol eta primer extension, TAMRA/BHQ fluorescence, 10 min; Potency, µM, actives largely listed as inhibitors; 2,600 compounds, 64% hits; note: potency is the fitted concentration of half-maximal effect
Starred values were filed as active, the others as inactive; ? = inconclusive; · = not tested or not shown; [ ] = another dose, or the depositor's remark. Most compounds without a hit are left out; they make up all but 2.8% or so of the library. Unless noted, calls come from the whole dose curve; as a rule, active = well fitted curve in the direction sought with a large enough effect; inconclusive = small, poorly fitted or top-dose-only effect, or another doubt; inactive = no such curve, though single readings can be large; an effect the other way counts as inactive or inconclusive.

SMILES	POLB inh	Pol kappa inh-1	PI5P4Ka inh	Pol eta inh-1	WRN inhibitor	POLI inh	Pol iota confirm	Pol eta inh-2	others
O=Cc1ccc(/C=C2\C=Cc3ccccc32)cc1	·	2%	·	·	·	-3%	·	·
CCOC(=O)C1C(=O)NC(C(=O)OCC)(C(=O)OCC)C1CC (stereo unspecified)	·	1%	6	-2%	12%	27%	·	·
C/C=C\C=C/C(=O)Nc1cccc(C2=NOC3(C2)C[C@H](C(N)=O)N(C(=O)c2ccc(OC)cc2)C3)c1 (stereo partly specified)	-1%	?	?	20µM*	-19%[11.6 µM]	25µM*	?	·
CCC(C(=O)NC1C(=O)N2C(C(=O)O)=C(CSc3nnc(C)s3)CSC12)c1ccccc1 (stereo unspecified)	·	-29%	-8	?	-11%	-27%	·	·
O=C(COC(=O)c1cncc(Br)c1)NCc1ccco1	22µM*	79µM*	-21	10µM*	50µM*	?	24*	?	Pol kappa inh-2=24*
CC(C)COc1ccc(-c2nn(-c3ccccc3)cc2/C=C2/SC(=S)N(CC(=O)O)C2=O)cc1	23%	-3%	6	28µM*	1%	-15%	75*	67*
O=C(O)c1ccc(-c2ccc(/C=c3/sc4nc5ccccc5n4c3=O)o2)cc1Cl	4µM*	10µM*	-64*	1.6µM*	?	3.2µM*	15*	6*	PGK validate=12µM*;Pol kappa inh-2=3*
O=C(NCc1ccccc1C(F)(F)F)c1cccc2c1C(=O)c1ccc(N3CCC(N4CCCCC4)CC3)cc1S2(=O)=O	·	·	-8	?	124%	·	?	60*
CCn1c(SCC(=O)O)nc2sc3c(c2c1=O)CCC3	14µM*	?	?	13µM*	?	?	67*	48*
O=C(Nc1ccc(S(=O)(=O)N2CCCCC2)cc1)C1CCCN(C(=O)c2ccc(Cl)cc2)C1 (stereo unspecified)	-2%	-3%	1	-16%	-4%	-19%	·	·
O=C(/C=C/c1ccco1)NCC1OCCc2ccccc21 (stereo unspecified)	14µM*	35µM*	-70*	13µM*	56µM*	14µM*	42*	43*
COC(CNC(=O)C1CCN(S(=O)(=O)c2ccc3nc4c(c(C(=O)O)c3c2)CC(C)CC4)CC1)OC (stereo unspecified)	-16%	?	-1	14µM*	-26%[11.6 µM]	?	21*	5.4*
CC(C)[C@@H](CO)NC(=O)c1ccc2c3n(nc2c1)-c1ccccc1CO3	11%	-3%	-7	4%	8%	3%	·	·
COc1cc(OC)c(-c2c3cc(O)c(=O)cc-3oc3cc(O)c(O)cc23)cc1OC	20µM*	?	-30	·	2.4µM*	·	1.3*	67*	Pol kappa inh-2=19*

Screening results from PubChem BioAssay.
